Hit rate of the full screen: of about 96,000 compounds, about 1,400 (1.5%) were called active. For the sample, actives were picked, then their nearest neighbours and some compounds at random. Values without a mark were called inactive.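 The calls were made as follows: active = activation factor of 2 or more for CYP2C9 at a 5 µM dose; inactive = the rest.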
What follows are compounds tested against Cytochrome P450 2C9 (Homo sapiens) (UniProt P11712) (assay: enhancers of cytochrome P450 2C9 turnover – biochemical, luminescence, primary screen (AID 1024;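 also: 0 = sulfaphenazole-blocked wells and 1 = vehicle-only wells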)). Conditions: recombinant CYP2C9, luciferin-H conversion, at 5 µM, active compounds read high, factor 1 = untreated enzyme, 0 = blocked.
Cytochrome P450 2C9 (Homo sapiens), sequence (P11712 whole entry, looked up): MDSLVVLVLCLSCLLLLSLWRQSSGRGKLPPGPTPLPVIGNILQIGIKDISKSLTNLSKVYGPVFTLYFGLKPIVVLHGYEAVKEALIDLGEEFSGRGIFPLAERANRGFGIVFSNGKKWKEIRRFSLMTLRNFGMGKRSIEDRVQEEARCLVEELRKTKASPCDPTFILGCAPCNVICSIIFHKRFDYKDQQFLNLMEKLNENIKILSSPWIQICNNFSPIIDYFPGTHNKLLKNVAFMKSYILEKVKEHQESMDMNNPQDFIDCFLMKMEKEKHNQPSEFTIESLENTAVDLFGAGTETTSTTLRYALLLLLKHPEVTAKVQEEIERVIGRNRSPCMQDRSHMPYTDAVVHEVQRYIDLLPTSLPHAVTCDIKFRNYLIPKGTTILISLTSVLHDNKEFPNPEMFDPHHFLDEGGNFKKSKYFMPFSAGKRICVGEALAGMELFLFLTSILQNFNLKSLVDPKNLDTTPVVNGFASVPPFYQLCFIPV

Point of comparison: `CC1CCN(C(NC(=O)c2ccco2)C(=O)c2ccccc2)CC1` (stereo not given), activation factor 0.3. Against it:
- CCN(c1ccccc1)S(=O)(=O)c1ccc(NC(=O)C(C)(C)C)cc1 — higher, 0.7
- CCN(c1ccccc1)S(=O)(=O)c1cccc(C(=O)O)c1 — higher, 0.7
- O=C(NCCc1ccccn1)c1cc(C(=O)C2CCCCC2)c[nH]1 — higher, 0.9
- COc1ccc(CCNC(=O)COC(=O)c2ccc[nH]c2=O)cc1 — higher, 0.8
- COc1cc(C2C(C(=O)OCCC#N)=C(C)NC3=C2S(=O)(=O)c2ccccc23)cc(OC)c1OC (stereo not given) — higher, 0.5
- Cn1c(=O)cc(OCCCC(=O)N2CCN(Cc3ccc4c(c3)OCO4)CC2)c2ccccc21 — higher, 0.9
- O=C(Nc1cccc2ccccc12)N1CCN(Cc2ccc3c(c2)OCO3)CC1 — higher, 0.6
- COc1ccc(N(CC(=O)N/N=C/c2cccc3c2OCCO3)S(=O)(=O)c2ccc(NC(C)=O)cc2)cc1 — lower, 0.2
- CCN(CC)S(=O)(=O)c1ccc2c3c(cccc13)C(=O)S2 — higher, 1.5
- COc1cccc(C(=O)c2cc3ccc(O)cc3oc2=O)c1 — lower, 0.1
- COc1ccc2oc(=O)c(C(=O)O)cc2c1 — higher, 1.1
- O=C(Oc1ccccc1)Oc1ccc2c(c1)oc(=O)c1ccccc12 — higher, 1.6
- Cc1n[nH]c(=S)n1/N=C/c1ccc(Br)o1 — higher, 1
- CCc1cccc2c(C=C(C#N)C#N)cn(CC(=O)N3CCCCC3)c12 — higher, 1
- Cc1nc(SCC(=O)N2CC(=O)Nc3ccccc32)c2c(C)c(C)sc2n1 — higher, 0.4
- COc1ccc(S(=O)(=O)N2CCC(C(=O)N3CCc4ccccc4C3)CC2)cc1OC — higher, 0.5
- COc1ccc(C2CC(=O)n3c(nc4ccccc43)S2)cc1OC (stereo not given) — higher, 0.9
- COc1ccc(CNC(=O)C2CCC(CNc3c(N4CCOCC4)c(=O)c3=O)CC2)cc1 (stereo not given) — higher, 1.1
- Cc1ccc(CNC(=O)c2ccccc2CCc2ccccc2)cc1 — higher, 0.7
- Nc1ccc(Oc2ccc(Cl)cc2)cc1 — higher, 0.8
- N#Cc1ccc(-c2ccc(Cl)cc2)nc1Oc1ccc(F)cc1 — higher, 0.9
- C=CCNC(=O)c1sc(SC)cc1-c1ccc(Cl)cc1 — higher, 0.4
- Cc1ccc(C(=O)OC2=CC(=O)CC(C)(C)C2)cc1 — higher, 0.7
- Cc1ccc(S(=O)(=O)NCCN2CCOCC2)cc1C — higher, 0.8
- O=[N+]([O-])c1ccc(NCCCN2CCOCC2)c(Cl)c1 — higher, 0.9
- O=C(CN1CCN(S(=O)(=O)c2ccc(Cl)s2)CC1)NCc1ccc(Cl)cc1 — higher, 0.4
- CCCCNCc1ccc(SC)cc1 — higher, 1
- O=C(NCc1ccccn1)c1cc2ccccc2oc1=O — higher, 1.3
- C=CCNC(=O)c1cc(-c2ccccc2O)on1 — higher, 1.5
- COc1ccccc1NC(=O)COc1ccc(C(=O)OCC(=O)N(C(C)C)C(C)C)cc1OC — higher, 0.6
- O=C(NCc1ccc2c(c1)OCO2)C1CCCN(S(=O)(=O)c2cccs2)C1 (stereo not given) — lower, 0.1
- O=C(c1ccc2c(c1)OCCO2)C1CCN(S(=O)(=O)c2cccc(F)c2)CC1 — higher, 1.2
- FC(F)(F)c1cccc(-c2cc3ccccc3nc2N2CCCC2)c1 — higher, 0.9
- CCOC(=O)n1c(SCC(=O)N(CC)CC)nc2ccccc21 — higher, 0.7
- CCN(CC)C(=O)CSc1nnc(-c2cccc(OC)c2)o1 — higher, 1.6
- CCN1CCN(c2ccc([N+](=O)[O-])cc2C(=O)c2ccc(Cl)cc2)CC1 — higher, 1.6
- CC1CC(C)CN(C/C=C/c2ccccc2[N+](=O)[O-])C1 (stereo not given) — higher, 0.9
- COc1ccc(NC(=O)CN2CCN(S(=O)(=O)c3ccc(F)cc3)CC2)cc1Cl — higher, 0.8
- COc1ccc(Cl)cc1S(=O)(=O)Nc1cccc(C(=O)O)c1 — higher, 0.9
- O=C(CSCc1ccc([N+](=O)[O-])cc1)NCCSCc1ccccc1 — higher, 0.6
- CCOC(=O)C1CN(S(=O)(=O)c2ccc(F)cc2)C1 — higher, 0.9
- Cc1nc(C)c(C(=O)Nc2cccc(C)c2C)o1 — higher, 1
- Cc1nc(C)c(C(=O)Nc2ccc(C)c(F)c2)o1 — higher, 1
- Cc1ccc(NC(=S)NC2CCCC2)cc1 — higher, 0.7
- COc1ccc([N+](=O)[O-])cc1NC(=O)CCc1ccccc1 — higher, 1.7
- COc1ccccc1NC(=O)/C=C/C(N)=O — higher, 1.2
- COc1ccccc1NC(=S)NC(=O)C(C)C — higher, 0.9
- N#Cc1ccsc1NC(=O)CN1CCCCC1 — higher, 1.2
- COc1cc(/C=N\NC(=O)CNC(=O)c2cccc([N+](=O)[O-])c2)ccc1O — higher, 1.1
- CC1(C)CC(=O)C2=C(C1)N=C1SCCC(=O)N1C2c1ccc(C(F)(F)F)cc1 (stereo not given) — higher, 1.2
- CCOc1ccc(S(=O)(=O)Nc2ccc(S(=O)(=O)Nc3cc(OC)ccc3OC)cc2)cc1 — lower, 0.2
- CCOc1ccccc1NC(=O)Nc1cc(OC)ccc1OC — higher, 1
- CCOC(=O)c1sc2nc(SC)nc(-c3ccccc3)c2c1N — higher, 0.9
- O=c1c([N+](=O)[O-])cc(C(F)(F)F)cn1Cc1cccc(Cl)c1 — higher, 0.8
- O=C(Nc1ccc(S(=O)(=O)N2CCc3ccccc3C2)cc1)c1ccccc1 — higher, 1
- O=S(=O)(c1cccs1)N1CCN(Cc2ccccc2)CC1 — the same, 0.3
- COc1ccc(C(=O)N2CCc3cc(OC)c(OC)cc3C2c2cccc([N+](=O)[O-])c2)cc1 (stereo not given) — higher, 0.4
- Cc1nnsc1S(=O)(=O)Cc1ccccc1Cl — higher, 1
- O=S(=O)(NCc1ccccn1)c1ccc(F)cc1 — higher, 1
- COc1ccc(CCNS(=O)(=O)c2ccc(F)cc2)cc1OC — lower, 0.2
- O=C(/C=C/c1ccccc1)c1ccoc1 — higher, 0.8
- Cc1nn(C)c(Oc2ccccc2)c1CCNS(=O)(=O)c1ccc(F)cc1 — higher, 0.5
- CC(C)(C)NC(=O)NC(=O)COC(=O)CCC1CCCCC1 — higher, 0.9
- COc1ccc(NC(=O)c2cccc(NC(=O)c3ccco3)c2)c(OC)c1 — higher, 1.5
- COc1ccc(OC)c(NC(=O)c2cnn(-c3ccccc3Cl)c2NC(=O)c2ccco2)c1 — higher, 0.8
- COc1cccc(C(=O)Nc2ccc(NC(=O)c3ccco3)cn2)c1 — higher, 0.8
- COC(=O)c1ccc(NC(=O)c2ccco2)cc1 — higher, 0.8
- CCOC(=O)Nc1ccc(S(=O)(=O)N(C)C(C)C)cc1 — higher, 0.7
- O=C(COc1ccc(Br)cc1F)NC1CCN(Cc2ccccc2)CC1 — higher, 0.7
- Cc1onc(-c2c(Cl)cccc2Cl)c1C(=O)c1c[nH]c(C(=O)NC2CC2)c1 — higher, 0.9
- Cc1cc(C(=O)CSc2nc(N)cc(=O)[nH]2)c(C)n1CCc1ccc(Cl)cc1 — higher, 0.9
- CCn1cc(C(=O)N/N=C(/C)c2ccc(F)cc2)c(=O)c2cc(F)c(N3CCCC3)cc21 — higher, 0.9
- COc1ccc(S(=O)(=O)NC(CC(=O)NCc2ccccc2OC)c2ccco2)cc1 (stereo not given) — higher, 1.4
- COc1ccccc1Cc1nc(-c2ccc(C)cc2)no1 — higher, 0.9
- CCOC(=O)C1(S(=O)(=O)c2ccc(Cl)cc2)CCN(Cc2ccccc2)CC1 — higher, 0.8
- Cc1nc2cc(NC(=O)CSc3nc4c(C)cccc4cc3C#N)ccc2s1 — higher, 0.7
- O=C(CCCCn1c(=O)[nH]c2ccccc2c1=O)NCc1ccc2c(c1)OCO2 — the same, 0.3
- O=C(COc1ccccc1)NCc1ccc2c(c1)OCO2 — higher, 0.7
- CCCc1cc(=O)[nH]c(SCC(=O)c2cc(C)n(CCC)c2C)n1 — higher, 0.9
- Cc1ccc2nc(SCc3nnc(-c4ccccc4[N+](=O)[O-])o3)c(C#N)cc2c1 — higher, 0.8
- COC(=O)Cc1cc(=O)oc2c(C)c(O)ccc12 — higher, 1.2
- Cc1nc(Cl)c2oc3ccccc3c2n1 — higher, 0.9
- Cc1ccc(NC(=O)C2CC(c3ccc(F)cc3)=NO2)cc1 (stereo not given) — higher, 0.8
- CC(C)C(=O)Nc1cccc(C(=O)Nc2ccc3c(c2)OCO3)c1 — higher, 0.4

With `CCN(c1ccccc1)S(=O)(=O)c1ccc(N)cc1` the activation factor was 2.4 (active).
For `O=C(CCCN1C(=O)c2cccc3cccc(c23)C1=O)N1CCN(Cc2ccc3c(c2)OCO3)CC1`, the activation factor was 2.4 (active).
For `COc1cccc2cc(C(=O)N(C)C)c(=O)oc12`, the activation factor was 2 (active).
In the case of `COc1ccc(C2SCCN2S(=O)(=O)c2ccccc2)cc1OC` (stereo not given), the activation factor is reported as 2.1 (active).
With `Clc1ccc(Cl)c(Oc2ccc(Oc3nc(Cl)ccc3Cl)cc2)n1` the activation factor was 2 (active).
For `Cc1cc(C)c(S(=O)(=O)NCCCN2CCOCC2)cc1Br`, the activation factor was 2 (active).
In the case of `O=C(NCc1ccccn1)c1cc(-c2ccccc2Cl)on1`, the activation factor is reported as 2.6 (active).
For `O=C(NCc1cccs1)C1CCN(S(=O)(=O)c2ccc3c(c2)OCCO3)CC1`, the activation factor was 2.7 (active).
`CCN(Cc1ccccc1)C(=O)CSc1nc(C)cc2c1C(=O)OC2` was tested, and the activation factor was 2.3 (active).
For `COc1ccc(Cl)cc1S(=O)(=O)N1CCN(CC(=O)C(C)(C)C)CC1`, the activation factor was 2.4 (active).
`COc1ccc(Cl)cc1NC(=O)c1oc(C)nc1C` was tested, and the activation factor was 2.7 (active).
For `COc1ccccc1NC(=O)c1ccc(C)s1`, the activation factor was 3.5 (active).
For `CCOc1ccc(C(=O)Nc2cc(OC)ccc2OC)cc1`, the activation factor was 2.1 (active).
With `O=S(=O)(c1cccs1)N1CCc2ccccc2C1` the activation factor was 3.1 (active).
In the case of `O=S(=O)(NCCOc1cccc2cccnc12)c1ccc(F)cc1`, the activation factor is reported as 3.3 (active).
With `COC(=O)c1cc(Cl)c(NC(=O)c2ccco2)cc1OC` the activation factor was 2.4 (active).
For `COc1ccccc1C(=O)Nc1ccc(NC(=O)c2ccco2)c(C)c1`, the activation factor was 2.8 (active).
For `COc1ccccc1CNS(=O)(=O)c1ccc(C)cc1`, the activation factor was 2.6 (active).
With `Cn1cc(CCC(=O)NCc2ccc3c(c2)OCO3)c2ccccc21` the activation factor was 2.2 (active).
For `O=C(Nc1ccc2c(c1)OCO2)C1CC(c2c(F)cccc2Cl)=NO1` (stereo not given), the activation factor was 2.6 (active).

Source: PubChem BioAssay AID1024 (Sanford-Burnham Center for Chemical Genomics, 2008)
